What all share (assay): NCI-60 one-dose screen, 48 h (100 = growth as untreated, 0 = no growth, -100 = all killed)
Details in all cases: 10 µM unless noted

For assay [1], the system named is DU-145 prostate.
For assay [2], the system named is K-562 leukemia.
The test system of assay [3] is MALME-3M melanoma.
The subject of assay [4] is MDA-MB-231 breast.
Assay [5] has as its system RXF 393 renal.
The subject of assay [6] is SF-268 CNS.
Assay [7] has as its system SF-295 CNS.
Assay [8] relates to SF-539 CNS.
Assay [9] concerns UACC-257 melanoma.
Assay [10] relates to M14 melanoma.

The panel holds about 83,000 compounds, 20% with a hit somewhere; the sample as a whole holds those more often.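 48-hour exposure, single concentration, 96-well plates; percent growth endpoint where 0 means no net growth. Active: below 10.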 A number with no mark means an inactive call. The source made the active and inactive calls.

As for `O=C1NC(=Nc2ccc(O)cc2)S/C1=C\c1cccc(Cl)c1`, the growth in assay [1] was 84.5%; in assay [2], 21.9%; in assay [3], 88.7%; in [4], 96.2%; in assay [5], 75.1%; in [6], 74.1%. Also, the growth is 69.1% in assay [7], 68.6% in [8], 95.9% in [9] and 56.7% in [10].
For `Cn1c(=O)[nH]c(=O)c2nc(CCC(=O)NCCC(=O)O)c(=O)[nH]c21`, the growth is 113% in [1]; 104% in assay [2]; 98.9% in assay [3]; 110% in assay [4]; 112% in assay [5]; 98.2% in assay [6]. Moreover, the growth in [7] was 102%; in [8], 95.7%; in [9], 101%; in [10] it was 111%.
With `Cc1nn(-c2cc(=O)[nH]c3ccccc23)c(N)c1C#N`, the growth in assay [1] is 107%; in assay [2], 105%; in assay [3], 108%; in [4], 103%; in assay [5] it was 112%; in assay [6], 97.7%. Moreover, the growth was 100% in assay [7], 95% in assay [8], 110% in assay [9] and 106% in assay [10].
Regarding `Cc1nn(-c2cc(=O)[nH]c3ccc(Cl)cc23)c(N)c1C#N`, the growth in assay [1] is 114%; in assay [2], 113%; in [3], 105%; in assay [4], 96.9%; in assay [5], 113%; in assay [6], 102%. In addition, the growth in [7] is 100%; in assay [8], 99.9%; in [9] it was 107%; in assay [10], 110%.
For the compound `COC(=O)[C@]12CCC(C)(C)C[C@H]1[C@H]1C(=O)C[C@@H]3[C@@]4(C)c5c([nH]c6ccccc6c5=O)C(C)(C)[C@@H]4CC[C@@]3(C)[C@]1(C)CC2`, the growth in assay [1] is 86.5%; in assay [2], 18.9%; in [3], 88.1%; in assay [4], 86.4%; in [5] it was 65.7%; in [6], 82%. In addition, the growth in assay [7] was 35.6%; in assay [8] it was 92.1%; in [9], 57.4%; in assay [10] it was 29%.
Turning to `O=S(=O)(Nc1ccc(OC(F)F)cc1)c1ccc(-c2cnc(C3CC3)o2)cc1`, the growth in assay [1] was 90.5%; in [2], 19.8%; in assay [3] it was 76.5%; in assay [4], 70.2%; in assay [5], 81.9%; in assay [6] it was 75.4%. The growth in assay [7] is 53.3%; in [8], 79.2%; in assay [9], 75%; in assay [10], 50.9%.
As for `CC[C@]1(O)C[C@@H]2CN(CCc3c([nH]c4ccccc34)[C@@](C(=O)OC)(c3cc4c(cc3OC)N(C)[C@H]3[C@@](O)(C(N)=O)[C@H](O)[C@]5(CC)[C@@H]6C[C@@H]6CN6CC[C@]43[C@@H]65)C2)C1`, the growth in assay [1] was 4.49% (active); in [2] it was 11.8%; in assay [3], 85.5%; in [4], 2.3% (active); in assay [5] it was 60.4%; in [6], 30.8%. Further, the growth in assay [7] is 15.8%; in assay [8], 7.92% (active); in [9] it was 53.6%; in [10], 1.22% (active).
As to `COc1ccc(-c2nc3ccc(-c4nc5ccc(N6CCN(c7ccc(F)cc7)CC6)cc5[nH]4)cc3[nH]2)cc1OC`, the growth in assay [1] is 80.3%; in assay [2], 17.7%; in assay [3] it was 43.9%; in assay [4], 107%; in assay [5], 68.6%; in assay [6], 82.6%. Further, the growth is 76% in assay [7], 68.2% in assay [8], 104% in assay [9] and 61.8% in [10].
In the case of `Cc1cn2c(/C=C3/C(=O)Nc4c3ccc3ccccc43)c(C(F)(F)F)nc2s1`, the growth in [1] was 4.07% (active); in [2], 8.76% (active); in assay [3] it was 42.4%; in [4], 38.1%; in assay [5], -19.3% (active); in [6], 43.5%. Further, the growth was 7.54% (active) in assay [7], -5.73% (active) in assay [8], 54.4% in assay [9] and 8.69% (active) in [10].
For `Cn1c(NCCc2ccc(O)c(O)c2)nc2c1c(=O)n(Cc1ccc(Br)cc1)c(=O)n2C`, the growth in [1] is 78.9%; in assay [2], 81%; in assay [3], 81.4%; in assay [4], 69.2%; in [5], 81%; in assay [6] it was 68.4%. Also, the growth in [7] is 98%; in [8] it was 79.1%; in assay [9] it was 88.5%; in [10], 96.5%.
Take `c1ccc(Cn2cc(-c3nc4ccccc4s3)c3cccnc32)cc1`: the growth in [1] was 102%; in [2], 129%; in assay [3], 95%; in [4], 84%; in [5], 115%; in [6], 99%. The growth in assay [7] is 102%; in assay [8], 100%; in [9], 110%; in assay [10], 106%.
Take `O=C1/C(=C/C(Cl)=C/c2ccccc2)SC(=S)N1CCc1ccc(O)cc1`: the growth is 15.8% in assay [1]; 5.68% (active) in [2]; -2.34% (active) in assay [3]; 27.3% in assay [4]; -46.1% (active) in assay [5]; 19.8% in assay [6]. Also, the growth in assay [7] was 4.96% (active); in assay [8], 3.33% (active); in assay [9], 17.4%; in assay [10] it was -12.7% (active).
Regarding `COc1ccc(C2CC(c3ccc(Cl)cc3)=NN2/C=C2\SC(=S)N(NC(=O)Cc3ccccc3Nc3c(Cl)cccc3Cl)C2=O)cc1` (stereo not given), the growth in [1] is 72.5%; in assay [2] it was 1.36% (active); in assay [3], 60.5%; in [4], 42.1%; in assay [5], 66.2%; in assay [6], 62.9%. For the same compound, the growth was 88% in assay [7], 71.1% in [8], 88.5% in assay [9] and 65.9% in assay [10].

These data come from PubChem BioAssay (NCI).
